The target of assay [1] is ATP-dependent 6-phosphofructokinase (Trypanosoma brucei brucei) (UniProt O15648). The assay can be described thus: qHTS Assay to Find Inhibitors of T. brucei phosphofructokinase: hit validation (AID 492961).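 Also: luminescence reports ADP formed as PFK phosphorylates fructose-6-phosphate with ATP; series mostly up to about 51 µM; % is scaled to controls: 0 for no effect and ±100 for the full control effect.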 In short, it runs like this:
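In this biochemical qHTS validation, titrated compounds were tested against 1.25 nM PFK with 0.1 mM ATP and 0.5 mM F6P. Percent activity came from controls lacking or containing enzyme.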

A short description of assay [2]: Validation screen for small molecules that induce genotoxicity in human embryonic kidney (HEK293T) cells expressing luciferase-tagged ELG1 (AID 493106). Also: 0% is about no effect. In short, it runs like this: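 Reporter-gene quantitative HTS in HEK293T cells carrying luciferase-tagged ELG1, whose level climbs under genotoxic stress. Compound exposure lasts 16 hr at 37 °C before luciferase detection.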

Assay [3] concerns the target ATPase family AAA domain-containing protein 5 (Homo sapiens) (UniProt Q96QE3). The assay can be described thus: Validation screen for small molecules that inhibit ELG1-dependent DNA repair in human embryonic kidney (HEK293T) cells expressing luciferase-tagged ELG1 (AID 493107).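 Also: cells co-treated with the DNA-damaging agent 5-fluorouridine alongside compound; series mostly up to about 46 µM; % is scaled to controls: 0 for no effect and ±100 for the full control effect; inhibitors lower the ELG1-luciferase luminescence signal; nearly all actives have a fitted effect of over 70% in size.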 In short, it runs like this: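 Quantitative HTS in HEK293T cells carrying luciferase-tagged ELG1, stimulated with 5-fluorouridine alongside compound for 16 hr. Loss of luciferase signal marks inhibition of ELG1 response.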

Assay [4] is described as follows: Nrf2 qHTS screen for inhibitors: Validation (AID 493153; active = well fitted inhibition curve with a large enough effect in the main read-out, with a control signal flat, not every such curve was filed as active; also: potency is read from the fitted curve at half-maximal effect). Particulars: Potency: luciferase luminescence; viability change: measured here: cytotoxicity max response. In short, it runs like this: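 Dose-response validation uses reporter A549 cells with firefly luciferase under an antioxidant response element. Compounds stay on cells 18-24 h at 37°C, and luminescence indicates Nrf2-driven transcription.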

A short description of assay [5]: qHTS for Inhibitors of Cell Surface uPA Generation: Validation Assay (AID 493164).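 Also: RAW 264.7 macrophage cells exposed to compound for 18 h; 0% is about no effect.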 In short, it runs like this: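 RAW 264.7, 4000 cells/well, o/n plating; cpd 7-pt 1:5 dilution 2.45 nM–38.3 uM final; 18 h, 37 C/5% CO2; ATP-Lite, 5 s luminescence exposure.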
Assay [6] concerns the target Galactokinase (Homo sapiens) (UniProt P51570). Nature of the assay: qHTS Validation Assay for Inhibitors of Human Galactokinase (GALK) (AID 493189). Also: 0% is about no effect. In short, it runs like this: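 5 nM GALK / 100 uM galactose / 35 uM ATP, 20 mM HEPES pH8.0, 5 mM MgCl2, 60 mM NaCl, 1 mM DTT, 0.01% BSA (final). RT 1 h; Kinase-Glo Plus luminescence.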
The nature of assay [7]: Validation screen for small molecules that induce DNA re-replication in SW480 colon adenocarcinoma cells (AID 504364). Also: 0% is about no effect. In short, it runs like this:
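Cells are treated 48 hr with test compound, stained 40 min with Hoechst at 37 C, and scanned for nuclear fluorescence; compounds inducing re-replication increase nuclei with elevated intensity.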

Assay [8] addresses phosphoglycerate mutase (Leishmania major) (UniProt Q4Q090). The assay can be described thus: qHTS Validation Assay to Find Inhibitors of Phosphoglycerate Mutase (AID 504548). Also: series mostly up to about 58 µM; % is scaled to controls: 0 for no effect and ±100 for the full control effect. In short, it runs like this:
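Lm PGAM at 1.25 nM final with substrate in 100 mM TEA pH 7.6, 5 mM MgCl2, 0.01% Tween-20; 45 min at room temperature. Kinase-GloPlus added, 10 min, end-point luminescence read.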

Assay [9] concerns the target Ubiquitin carboxyl-terminal hydrolase 1 (Homo sapiens) (UniProt O94782). Nature of the assay: Inhibitors of USP1/UAF1: Pilot qHTS (AID 504865). Also: nearly all actives have a fitted effect of over 35% in size. Also: potency is read from the fitted curve at half-maximal effect. In short, it runs like this: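 In 50mM HEPES pH 7.8 containing 0.5mM EDTA, 1mM TCEP, 0.1 mg/ml BSA and 0.01% Tween-20, 1nM USP1/UAF1 is exposed to compound for 15 min, then Ub-Rho (150nM final) is added and fluorescence is read over time.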

Assay [10] can be described thus: qHTS for Inhibitors of ATXN expression: Validation (AID 588378). Also: nearly all actives have a fitted effect of over 75% in size. Also: potency is read from the fitted curve at half-maximal effect. In short, it runs like this: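 Compounds were pinned onto attached HEK293 cells carrying an ATXN2-firefly luciferase construct and incubated 24 hrs at 37 degrees C. Each well then received a fluorescent viability reagent followed by luciferase substrate for end-point luminescence.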
In assay [11] the target is DNA dC->dU-editing enzyme APOBEC-3G (Homo sapiens) (UniProt Q9HC16). The assay can be described thus: qHTS for inhibitors of Vif-A3G interactions: Validation (AID 588379). Also: 0% is about no effect. In short, it runs like this:
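HeLa cells stably expressing Vif and A3G-eYFP, 700 cells/well, incubated overnight at 37 deg C, then exposed to compound overnight at 37 deg C. Inhibition of Vif-mediated degradation read as increased yellow fluorescence (Ex 488/Em 500-530) by laser-scanning cytometry.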

Assay [12] has as its target Androgen receptor (Homo sapiens) (UniProt P10275). Nature of the assay: qHTS assay for small molecule agonists of androgen receptor signaling (AID 588515; active = well fitted curve in the direction sought with a large enough effect in the signal ratio, with a control signal flat; the % refers to the signal ratio; also: % is scaled to controls: 0 for no effect and ±100 for the full control effect). Particulars: AR-UAS-bla HEK293, beta-lactamase ratio, agonist 16 h; stronger effect = higher value. In short, it runs like this: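 EC50 and efficacy came from Hill fits of titrations (up to 92 uM) normalized to 30 nM R1881 as 100% and DMSO as 0%. Compound exposure was 16 h at 37 C on AR-UAS-bla HEK293 cells, with a 405/460/530 nm CCF4 fluorescence read.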

For assay [13], the target named is Thyrotropin-releasing hormone receptor (Homo sapiens) (UniProt P34981). The assay can be described thus: qHTS for Small Molecule Agonists and Allosteric Enhancers of Human TRH Receptor: Validation Screen for Agonists (AID 493127;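 active = calcium activation more than 3 SD above the typical response in the agonist read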;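 also: intracellular calcium rise by fluo-8 fluorescence before TRH EC20 addition; 0% is about no effect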). Particulars: TRH receptor agonist cell assay; at 2 µM; stronger effect = higher value. In short, it runs like this:
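Gq-coupled calcium mobilization in TRHR cells after compound addition, monitored kinetically with fluo-8 dye on an FDSS reader.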

Assay [14] addresses Peptidyl-prolyl cis-trans isomerase NIMA-interacting 1 (Homo sapiens) (UniProt Q13526). The assay can be described thus: qHTS Validation Assay to Find Inhibitors of Pin1 (AID 504536; active = well fitted inhibition curve with a large enough effect in the polarisation, with a control signal flat, not every such curve was filed as active; the % refers to the polarisation;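 also: 0% = full Pin1 enzyme wells and -100% = no-enzyme wells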). In short, it runs like this: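 Fluorescence polarization competition: compounds (titration) displace HiFluor-488-labeled Pin1-1b peptide from Pin1 (0.3 uM final) in pH 7.5 HEPES buffer with DTT, 10 min at room temperature; %Activity normalized to no-enzyme wells, curves fitted.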

The nature of assay [15]: qHTS for Inhibitors of ATXN expression: Validation of Cytotoxic Assay (AID 588349).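 Also: cells exposed to compound for 72 hr; % is scaled to controls: 0 for no effect and ±100 for the full control effect.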 In short, it runs like this:
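HEK293, compound dose series, 72 hr / 37 degrees C; viability via CellTiter Glo (intracellular ATP).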

The target in assay [16] is Estrogen receptor (Homo sapiens) (UniProt P03372). Nature of the assay: qHTS assay for small molecule agonists of estrogen receptor alpha signaling (AID 588514; calls by dose curve;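 also: 0% = vehicle only and 100% = reference agonist; nearly all actives have a fitted effect of over 70% in size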). In short, it runs like this: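 Reporter-gene assay. […] controls beta-lactamase in HEK 293 GripTite cells; after 18 hrs with compound, CCF4 substrate is added for 2 hrs and fluorescence is read.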

For assay [17], the target named is Phosphoglycerate kinase, glycosomal (Trypanosoma brucei brucei) (UniProt P07378). Nature of the assay: qHTS Validation Assay to Find Inhibitors of Phosphoglycerate Kinase (AID 504547).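 Also: control wells lack PGK and mark full inhibition.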 In short, it runs like this: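 Inhibition of the enzyme is judged by a Kinase-Glo Plus luminescent signal following a one-hour incubation at room temperature. Because 1,3-BPG is unstable, it is made in situ by GAPDH at 100nM final; no-PGK wells define the baseline.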

Several values for one entry are separate records, joined by “and”; a condition that tells them apart may be missing. Equal values may be shown once. Results filed as inconclusive are left out. Activity calls are given as the source filed them. Unless noted, calls follow the shape of the dose curve; as a rule, active = well fitted curve in the direction sought with a large enough effect; inconclusive = small, poorly fitted or top-dose-only effect, or another doubt; inactive = no such curve, though single readings can be large; an effect the other way counts as inactive or inconclusive.

Sequence of Estrogen receptor (Homo sapiens) (P03372 whole entry, looked up): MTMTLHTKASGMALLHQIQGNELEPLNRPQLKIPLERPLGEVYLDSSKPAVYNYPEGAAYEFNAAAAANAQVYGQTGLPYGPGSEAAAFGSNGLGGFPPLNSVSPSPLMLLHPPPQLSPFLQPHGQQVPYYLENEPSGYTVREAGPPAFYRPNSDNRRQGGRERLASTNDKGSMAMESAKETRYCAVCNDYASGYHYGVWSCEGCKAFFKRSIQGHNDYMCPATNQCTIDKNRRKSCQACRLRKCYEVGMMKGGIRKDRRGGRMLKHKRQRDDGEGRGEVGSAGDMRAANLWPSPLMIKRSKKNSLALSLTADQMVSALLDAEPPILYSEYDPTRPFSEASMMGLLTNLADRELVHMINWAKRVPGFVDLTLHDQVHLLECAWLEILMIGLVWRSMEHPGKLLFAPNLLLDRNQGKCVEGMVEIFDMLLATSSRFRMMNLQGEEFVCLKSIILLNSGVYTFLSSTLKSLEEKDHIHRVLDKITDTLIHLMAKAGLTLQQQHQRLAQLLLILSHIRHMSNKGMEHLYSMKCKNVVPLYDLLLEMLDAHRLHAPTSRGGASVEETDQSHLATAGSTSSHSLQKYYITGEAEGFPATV
Sequence of ATPase family AAA domain-containing protein 5 (Homo sapiens) (Q96QE3 whole entry, looked up, the tested form may be a part): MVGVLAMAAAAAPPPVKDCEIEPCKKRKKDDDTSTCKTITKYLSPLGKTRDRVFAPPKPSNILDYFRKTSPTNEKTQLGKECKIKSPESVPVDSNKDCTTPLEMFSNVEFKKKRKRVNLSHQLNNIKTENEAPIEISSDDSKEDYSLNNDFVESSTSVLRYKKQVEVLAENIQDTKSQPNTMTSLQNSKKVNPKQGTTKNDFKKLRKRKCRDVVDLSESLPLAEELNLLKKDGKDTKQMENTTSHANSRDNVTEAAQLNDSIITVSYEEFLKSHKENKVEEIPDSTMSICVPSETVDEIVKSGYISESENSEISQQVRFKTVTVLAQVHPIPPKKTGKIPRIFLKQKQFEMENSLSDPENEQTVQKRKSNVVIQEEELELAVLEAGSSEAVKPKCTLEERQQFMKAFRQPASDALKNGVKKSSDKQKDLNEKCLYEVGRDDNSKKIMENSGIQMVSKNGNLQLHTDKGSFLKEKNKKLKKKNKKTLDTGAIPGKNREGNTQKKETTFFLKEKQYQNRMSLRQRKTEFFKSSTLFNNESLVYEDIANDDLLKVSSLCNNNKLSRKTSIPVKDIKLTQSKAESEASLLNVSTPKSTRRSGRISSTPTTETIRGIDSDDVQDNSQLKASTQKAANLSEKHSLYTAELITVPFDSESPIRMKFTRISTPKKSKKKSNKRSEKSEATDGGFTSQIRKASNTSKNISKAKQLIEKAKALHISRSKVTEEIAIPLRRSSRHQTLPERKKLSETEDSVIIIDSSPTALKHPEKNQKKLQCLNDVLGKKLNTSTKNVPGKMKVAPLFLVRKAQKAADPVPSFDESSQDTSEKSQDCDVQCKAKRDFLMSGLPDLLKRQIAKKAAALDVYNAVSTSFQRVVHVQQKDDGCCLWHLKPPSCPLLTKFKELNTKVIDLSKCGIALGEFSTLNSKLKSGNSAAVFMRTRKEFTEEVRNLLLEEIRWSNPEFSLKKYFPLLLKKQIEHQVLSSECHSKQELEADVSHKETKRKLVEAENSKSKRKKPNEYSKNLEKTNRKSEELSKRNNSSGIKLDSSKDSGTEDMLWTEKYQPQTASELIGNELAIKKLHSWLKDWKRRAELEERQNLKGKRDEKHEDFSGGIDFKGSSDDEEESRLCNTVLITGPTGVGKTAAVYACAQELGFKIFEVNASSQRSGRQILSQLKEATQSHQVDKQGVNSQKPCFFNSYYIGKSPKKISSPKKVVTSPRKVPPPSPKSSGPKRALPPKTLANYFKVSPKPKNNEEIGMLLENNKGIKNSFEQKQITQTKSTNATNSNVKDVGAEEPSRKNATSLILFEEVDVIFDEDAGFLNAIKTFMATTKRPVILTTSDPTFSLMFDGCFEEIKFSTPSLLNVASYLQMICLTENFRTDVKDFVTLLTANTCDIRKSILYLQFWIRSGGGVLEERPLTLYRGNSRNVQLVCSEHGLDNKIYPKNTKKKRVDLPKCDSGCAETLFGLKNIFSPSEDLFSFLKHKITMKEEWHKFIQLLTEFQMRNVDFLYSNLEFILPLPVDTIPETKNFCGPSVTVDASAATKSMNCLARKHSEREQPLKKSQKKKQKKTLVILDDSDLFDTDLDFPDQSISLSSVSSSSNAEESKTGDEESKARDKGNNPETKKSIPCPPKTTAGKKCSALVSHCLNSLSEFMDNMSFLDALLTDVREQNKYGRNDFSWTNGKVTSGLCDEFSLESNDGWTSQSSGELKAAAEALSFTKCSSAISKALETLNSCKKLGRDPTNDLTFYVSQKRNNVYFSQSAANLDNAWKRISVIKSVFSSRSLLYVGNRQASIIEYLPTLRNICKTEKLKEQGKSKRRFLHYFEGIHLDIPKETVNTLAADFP
Sequence of Galactokinase (Homo sapiens) (P51570 whole entry, looked up): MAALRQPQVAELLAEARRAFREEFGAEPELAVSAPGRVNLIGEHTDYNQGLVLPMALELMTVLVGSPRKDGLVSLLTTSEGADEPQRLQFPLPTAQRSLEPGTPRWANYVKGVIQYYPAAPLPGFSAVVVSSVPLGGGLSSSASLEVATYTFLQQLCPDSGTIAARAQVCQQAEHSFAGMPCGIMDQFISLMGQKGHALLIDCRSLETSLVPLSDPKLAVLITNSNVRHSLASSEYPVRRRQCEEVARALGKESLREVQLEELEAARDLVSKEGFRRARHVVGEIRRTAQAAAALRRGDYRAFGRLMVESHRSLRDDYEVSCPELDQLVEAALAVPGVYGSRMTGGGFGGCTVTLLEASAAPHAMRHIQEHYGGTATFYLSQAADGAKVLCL
Sequence of Ubiquitin carboxyl-terminal hydrolase 1 (Homo sapiens) (O94782 whole entry, looked up): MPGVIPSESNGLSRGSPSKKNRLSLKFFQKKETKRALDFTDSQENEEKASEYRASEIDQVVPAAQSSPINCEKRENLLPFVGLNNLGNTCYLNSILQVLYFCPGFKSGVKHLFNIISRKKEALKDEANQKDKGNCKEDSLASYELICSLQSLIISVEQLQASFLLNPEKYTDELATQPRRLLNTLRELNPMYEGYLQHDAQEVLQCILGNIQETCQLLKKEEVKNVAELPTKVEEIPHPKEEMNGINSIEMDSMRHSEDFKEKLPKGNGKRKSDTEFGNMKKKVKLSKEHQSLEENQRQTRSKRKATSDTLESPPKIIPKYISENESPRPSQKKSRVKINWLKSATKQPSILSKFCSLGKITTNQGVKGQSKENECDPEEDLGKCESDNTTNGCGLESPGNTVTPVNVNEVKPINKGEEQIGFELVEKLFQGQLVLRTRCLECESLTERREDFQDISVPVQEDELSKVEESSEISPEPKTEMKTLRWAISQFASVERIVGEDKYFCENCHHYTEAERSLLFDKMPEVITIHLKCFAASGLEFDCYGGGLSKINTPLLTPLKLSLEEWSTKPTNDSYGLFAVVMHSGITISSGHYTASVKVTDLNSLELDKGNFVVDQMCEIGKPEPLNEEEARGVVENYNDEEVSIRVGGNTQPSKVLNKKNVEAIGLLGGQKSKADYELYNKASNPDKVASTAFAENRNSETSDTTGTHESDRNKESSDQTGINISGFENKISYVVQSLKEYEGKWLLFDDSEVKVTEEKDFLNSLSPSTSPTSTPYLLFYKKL
Sequence of phosphoglycerate mutase (Leishmania major) (Q4Q090 1-553): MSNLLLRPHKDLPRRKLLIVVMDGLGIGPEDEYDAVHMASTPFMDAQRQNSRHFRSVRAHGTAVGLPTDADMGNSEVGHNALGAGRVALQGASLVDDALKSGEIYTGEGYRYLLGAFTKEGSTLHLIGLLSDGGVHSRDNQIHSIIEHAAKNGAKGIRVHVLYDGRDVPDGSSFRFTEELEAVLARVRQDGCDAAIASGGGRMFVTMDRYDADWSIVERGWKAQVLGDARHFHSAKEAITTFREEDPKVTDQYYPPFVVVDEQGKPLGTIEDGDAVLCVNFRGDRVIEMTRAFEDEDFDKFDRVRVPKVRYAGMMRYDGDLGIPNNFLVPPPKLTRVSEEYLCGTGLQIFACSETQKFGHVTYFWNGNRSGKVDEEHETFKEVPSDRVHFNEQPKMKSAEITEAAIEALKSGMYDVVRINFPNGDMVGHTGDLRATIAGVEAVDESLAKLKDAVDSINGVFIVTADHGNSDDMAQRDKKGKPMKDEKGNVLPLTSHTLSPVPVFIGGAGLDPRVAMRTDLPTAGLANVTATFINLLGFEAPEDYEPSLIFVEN
Sequence of Androgen receptor (Homo sapiens) (P10275 whole entry, looked up): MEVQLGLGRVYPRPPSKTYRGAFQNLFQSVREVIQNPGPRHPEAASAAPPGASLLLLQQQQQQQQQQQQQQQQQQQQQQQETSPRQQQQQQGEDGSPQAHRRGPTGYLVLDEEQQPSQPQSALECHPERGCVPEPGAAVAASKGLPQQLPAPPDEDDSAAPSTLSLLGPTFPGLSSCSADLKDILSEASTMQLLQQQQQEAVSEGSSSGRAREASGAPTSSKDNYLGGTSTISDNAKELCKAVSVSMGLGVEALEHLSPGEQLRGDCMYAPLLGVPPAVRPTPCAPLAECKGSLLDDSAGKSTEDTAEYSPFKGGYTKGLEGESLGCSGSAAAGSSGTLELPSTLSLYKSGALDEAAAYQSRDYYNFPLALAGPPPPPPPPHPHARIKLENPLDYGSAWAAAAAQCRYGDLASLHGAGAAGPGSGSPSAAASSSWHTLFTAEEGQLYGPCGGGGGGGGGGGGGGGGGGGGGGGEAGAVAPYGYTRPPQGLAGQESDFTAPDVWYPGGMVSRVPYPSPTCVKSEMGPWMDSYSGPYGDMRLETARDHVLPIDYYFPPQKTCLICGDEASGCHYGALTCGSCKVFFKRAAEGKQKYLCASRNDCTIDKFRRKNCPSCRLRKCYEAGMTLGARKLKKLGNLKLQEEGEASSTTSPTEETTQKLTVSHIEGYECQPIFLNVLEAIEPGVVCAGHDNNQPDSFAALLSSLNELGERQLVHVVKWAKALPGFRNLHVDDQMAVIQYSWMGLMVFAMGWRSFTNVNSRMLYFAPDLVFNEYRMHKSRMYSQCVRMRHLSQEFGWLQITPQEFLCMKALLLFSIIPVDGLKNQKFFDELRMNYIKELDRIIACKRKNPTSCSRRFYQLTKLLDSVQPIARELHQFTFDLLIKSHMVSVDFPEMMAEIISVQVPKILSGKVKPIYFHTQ

As to `CN(Cc1cnc2nc(N)nc(N)c2n1)c1ccc(C(=O)N[C@@H](CCC(=O)O)C(=O)O)cc1`, the Potency result in [1], in assay [2], in [3], in [6], in [7] and in assay [9] was “inactive” in each case. Besides, in [10], the Potency result was “inactive”. Besides, in assay [4], the Potency was 0.58 µM (active). Also, the viability change in assay [4] is -0.856%. Moreover, the compound was called inactive in assay [5], in assay [8] and in assay [11]. In assay [12], the activation is 0.214% (inactive).
Regarding `NCCCCCC(=O)O`, the Potency entry in assay [1], in assay [2], in assay [4], in [6], in assay [9] and in [10] was “inactive” each time. In assay [13], the activation is 0.0625% (inactive). Also, the viability change in [4] was 0%. Also, the result in assay [5] and in [8] was inactive.
On to `O=c1c(O)c(-c2ccc(O)c(O)c2)oc2cc(O)cc(O)c12`, for which the Potency result in [1], in assay [2], in [4], in [6] and in [10] was “inactive” in each case. Moreover, in assay [13], the activation was 0.938% (inactive). The viability change in assay [4] was -9.26%. Besides, the call in assay [5], in [8] and in [11] was inactive.
As to `CC[C@@]1(O)C(=O)OCc2c1cc1n(c2=O)Cc2cc3c(CN(C)C)c(O)ccc3nc2-1`, in [1], the Potency result is “inactive”. Moreover, the Potency in assay [9] is 79.4 µM (active).
For `Clc1ccccc1C(c1ccccc1)(c1ccccc1)n1ccnc1`, the Potency entry in assay [1], in assay [2], in assay [3], in [6] and in assay [14] was “inactive” in each case. Also, in [13], the activation was -13.1% (inactive). In addition, the result in assay [5] and in assay [8] was inactive. Further, the Potency in assay [10] was 25.1 µM (active).
For the compound `COc1cc2c(c(OC)c1OC)-c1ccc(OC)c(=O)cc1[C@@H](NC(C)=O)CC2`, the Potency result in [1], in [3], in assay [6], in [14] and in [10] was “inactive” in each case. Further, the activation in assay [13] is 0% (inactive); in assay [12] it was -5.98% (inactive) and 0.799% (inactive) and 0.899% (inactive). Further, the result in [5], in assay [8], in [15], in assay [11] and in assay [16] was inactive.
`CC[N+](CC)(CC)CCOc1cccc(OCC[N+](CC)(CC)CC)c1OCC[N+](CC)(CC)CC`: the Potency entry in assay [1], in [2], in [3], in assay [4], in assay [6] and in assay [17] was “inactive” throughout. Besides, the Potency entry in assay [10] is “inactive”. The viability change in assay [4] turned out to be 5.55%. Moreover, the compound was called inactive in [5] and in [8].
Regarding `CC1(CN2CCC(n3c(=O)[nH]c4ccccc43)CC2)OCc2ccccc2-n2cccc21` (stereo not given), the Potency result in assay [1] is “inactive”.
For `Nc1nc2c(ncn2COC(CO)CO)c(=O)[nH]1`, the Potency entry in [1], in [2], in [3], in [4], in [6] and in [14] was “inactive” throughout. Further, the Potency result in assay [17], in [9] and in assay [10] was “inactive” each time. Further, the activation in assay [13] was 0.625% (inactive). Moreover, the viability change in assay [4] worked out at 2.85%. Moreover, the outcome in [5] and in assay [8] was inactive.
For the compound `Clc1ccc2nsnc2c1NC1=NCCN1`, the Potency result in [1], in [2], in assay [4], in [17], in assay [9] and in [10] was “inactive” each time. Moreover, the viability change in assay [4] was -2.06%. Also, the outcome in assay [5], in assay [8] and in [15] was inactive.

The values above are taken from PubChem BioAssay (NCATS).
